# Data from PubChem BioAssay (EPA / NIEHS).
# Results filed as inconclusive are left out. Calls of active or inactive are those of the source. How the source made its calls, unless noted: active means hit-call score of the fitted dose curve at least 0.9, where 1 is the maximum; inactive means score below 0.9.
# Legend:
# [1] = biological target: Paired box protein Pax-6 (Homo sapiens) (UniProt P26367); experiment: ATG_Pax6_CIS: Attagene CIS-FACTORIAL HepG2 Assay for human Paired Box 6 (PAX6) (AID 2282956); conditions: HepG2 CIS-FACTORIAL PAX6 reporter transcription, RNA readout; actives raise or lower the signal
# Method in brief: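 Fluorescent RT-PCR products separated by capillary electrophoresis report PAX6-linked promoter mRNA in HepG2 cells 24 h post-dose. Curves fitted bidirectionally, DMSO as negative control.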
# [2] = ATG_PXRE_CIS: Attagene CIS-FACTORIAL HepG2 Assay for human Pregnane X Receptor Element (PXRE) (AID 2282957); conditions: HepG2 Attagene CIS-FACTORIAL PXRE reporter, mRNA; actives raise or lower the signal
# Method in brief: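 Reporter transcripts under endogenous PXR-responsive cis-regulation quantified from total RNA of transfected HepG2 cells 24 h post-dosing, via RT-PCR with fluorescent primer extension and capillary electrophoresis. Gain or loss of signal fitted against DMSO baseline.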
# [3] = ATG_PPRE_CIS: Attagene CIS-FACTORIAL HepG2 Assay for human Peroxisome Proliferator-activated Response Element (PPRE) (AID 2282958); conditions: HepG2 PPRE cis-element reporter, Attagene transcription factor profiling; actives raise or lower the signal
# Method in brief: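 After human HepG2 hepatoma cells were transiently transfected with cis-promoter reporter constructs, they were exposed to test chemicals for 24 hours. Reporter RNA was then reverse-transcribed, PCR-amplified, FAM-labeled, HpaI-digested and quantified by capillary electrophoresis.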
# [4] = ATG_RORE_CIS: Attagene CIS-FACTORIAL HepG2 Assay for human RAR-related Orphan Receptor Element (RORE) (AID 2282959); conditions: HepG2 Attagene cis-factorial RORE reporter, mRNA; actives raise or lower the signal
# Method in brief: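 Measured here: transcript induction of a cis-regulated reporter in HepG2 cells transiently transfected via FuGene 6. After 24 h, RNA was processed by RT-PCR and fluorescent capillary electrophoresis; DMSO defined baseline activity.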
# [5] = ATG_Sox_CIS: Attagene CIS-FACTORIAL HepG2 Assay for human SRY-box transcription factor (SOX) (AID 2282960); conditions: HepG2 Attagene cis-factorial SOX reporter, mRNA; actives raise or lower the signal
# Method in brief: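 Using transiently transfected HepG2 cells, reporter transcription driven by cis elements was assessed 24 h after dosing. Signal was fluorescence of capillary-separated RT-PCR products, with DMSO defining baseline activity.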
# [6] = biological target: Transcription factor Sp1 (Homo sapiens) (UniProt P08047); experiment: ATG_Sp1_CIS: Attagene CIS-FACTORIAL HepG2 Assay for human Specificity Protein 1 (Sp1) (AID 2282961); conditions: HepG2 Sp1 cis-reporter transcription, actives raise or lower the signal
# Method in brief: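 After transient transfection of HepG2 cells with cis-promoter reporter units and 24 h chemical treatment, reporter transcripts were quantified by RT-PCR and capillary electrophoresis fluorescence. Gain- and loss-of-signal fitted against DMSO.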
# [7] = ATG_SREBP_CIS: Attagene CIS-FACTORIAL HepG2 Assay for human Sterol Regulatory Element Binding (SREBP) (AID 2282962); conditions: HepG2 Attagene cis-factorial SREBP reporter, mRNA; actives raise or lower the signal
# Method in brief: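 Endogenous factor activity is measured in HepG2 through multiplexed reporter units under cis-element control. Following a 24 h incubation, reporter transcripts are reverse-transcribed, PCR-amplified and sized by capillary electrophoresis; activity is fitted in both directions relative to DMSO.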
# [8] = biological target: Signal transducer and activator of transcription 3 (Homo sapiens) (UniProt P40763); experiment: ATG_STAT3_CIS: Attagene CIS-FACTORIAL HepG2 Assay for human Signal Transducer and Activator of Transcription 3 (STAT3) (AID 2282963); conditions: HepG2, Attagene cis-factorial STAT3 reporter transcription; actives raise or lower the signal
# Method in brief: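 Readout is reporter transcript quantified by RT-PCR and capillary electrophoresis, with 6-FAM primer extension and HpaI digestion. Total RNA is taken 24 h after dosing transiently transfected HepG2 carrying cis-regulated reporter units. Bidirectional fit against DMSO.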
# [9] = ATG_TA_CIS: Attagene CIS-FACTORIAL HepG2 Assay for human TA Basal Promoter (AID 2282964); conditions: HepG2 Attagene CIS-factorial TA basal promoter reporter; actives raise or lower the signal
# Method in brief: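 Multiplexed mRNA reporter assay, HepG2, 24 h. Reporter cDNA amplified, 6-FAM primer-extended, HpaI-cut, CE-sized; DMSO = negative control and baseline.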
# [10] = ATG_TCF_b_cat_CIS: Attagene CIS-FACTORIAL HepG2 Assay for human T-Cell-Factor with beta-catenin (TCF/b-cat) (AID 2282965); conditions: HepG2 TCF/beta-catenin cis-reporter transcription, actives raise or lower the signal
# Method in brief: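 Endogenous TCF/LEF activity read as reporter transcript level via RT-PCR and capillary electrophoresis fluorescence in transfected HepG2, 24 h exposure; gain or loss of signal fitted against DMSO controls.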
# [11] = ATG_TAL_CIS: Attagene CIS-FACTORIAL HepG2 Assay for human TAL Basal Promoter (AID 2282966); conditions: HepG2 Attagene cis-factorial TAL promoter reporter; actives raise or lower the signal;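 further: background control endpoint measuring basal TAL promoter reporter mRNA not a specific factor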
# Method in brief: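 Background-control endpoint: basal TAL promoter reporter transcripts in transiently transfected HepG2, measured 24 h after dosing. Read-out by RT-PCR with fluorescent primer extension and capillary electrophoresis; gain or loss of signal fitted relative to DMSO.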
# [12] = ATG_TGFb_CIS: Attagene CIS-FACTORIAL HepG2 Assay for human Transforming Growth Factor (TGF) (AID 2282967); conditions: HepG2 Attagene CIS TGFb reporter, mRNA transcription; actives raise or lower the signal
# Method in brief: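 Transcript-level reporter readout: HepG2 transfectants, 24 h exposure, RNA to cDNA, reporter-specific PCR, fluorescent primer extension, capillary sizing against ROX standards. Gain- or loss-of-signal relative to DMSO.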
# [13] = ATG_VDRE_CIS: Attagene CIS-FACTORIAL HepG2 Assay for human Vitamin D Receptor Element (VDRE) (AID 2282968); conditions: HepG2 VDRE cis-reporter transcription, actives raise or lower the signal
# Method in brief: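 Readout is VDRE-driven reporter mRNA reflecting endogenous factor activity in human HepG2 cells, sampled 24 h post-dose. Quantification used labelled RT-PCR products separated by capillary electrophoresis; bidirectional analysis relative to DMSO.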
# [14] = biological target: Steroid hormone receptor ERR1 (Homo sapiens) (UniProt P11474); experiment: ATG_ERRa_TRANS: Attagene TRANS-FACTORIAL HepG2 Assay for human Estrogen-Related Receptor alpha (ERRa) (AID 2282971; active means hit-call score of the fitted dose curve at least 0.9, where 1 is the maximum); conditions: HepG2 Attagene TRANS reporter, ERRa transactivation
# Method in brief: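 Reporter transcripts from ERRa-Gal4 chimera activity measured in transiently transfected human HepG2 cells 24 hours after dosing, using RT-PCR with 6-FAM primer extension, HpaI digestion and capillary electrophoresis; DMSO is baseline.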
# [15] = biological target: X-box-binding protein 1 (Homo sapiens) (UniProt P17861); experiment: ATG_Xbp1_CIS: Attagene CIS-FACTORIAL HepG2 Assay for human X-box Binding Protein 1 (XBP1) (AID 2282972); conditions: HepG2 XBP1 cis-element reporter, Attagene multiplex; actives raise or lower the signal
# Method in brief: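 Multiplexed cis-reporter readout in transfected HepG2 liver cells. Exposure lasted 24 hours. Activity in either direction was fitted against DMSO as negative control and baseline.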
# [16] = ATG_M_19_TRANS: Attagene TRANS-FACTORIAL HepG2 Assay for M19 Transcription Factor (Internal Marker) (AID 2282974; active means hit-call score of the fitted dose curve at least 0.9, where 1 is the maximum); conditions: HepG2 Attagene TRANS-FACTORIAL M19 internal marker reporter
# Method in brief: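 Gain-of-signal in reporter mRNA, relative to DMSO, was scored from capillary electrophoresis fluorescence. HepG2 cells carried transiently transfected multiple reporter transcription units and were incubated with test chemicals for 24 h.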
# [17] = biological target: Estrogen receptor (Homo sapiens) (UniProt P03372); experiment: ATG_ERa_TRANS: Attagene TRANS-FACTORIAL HepG2 Assay for human Estrogen Receptor alpha (ERa) (AID 2282970; active means hit-call score of the fitted dose curve at least 0.9, where 1 is the maximum); conditions: HepG2 Attagene TRANS ERa GAL4 reporter, mRNA
# Method in brief: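 Reporter transcripts were measured 24 h after dosing by RT-PCR with fluorescent primer extension and capillary electrophoresis. The system is transiently transfected HepG2 expressing exogenous NR-Gal4 chimeras driving GAL4-UAS reporters; DMSO is the baseline.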
# [18] = ATG_GAL4_TRANS: Attagene TRANS-FACTORIAL HepG2 Assay for GAL4 (Internal Marker) (AID 2282976; active means hit-call score of the fitted dose curve at least 0.9, where 1 is the maximum); conditions: HepG2 Attagene TRANS GAL4 internal marker reporter
# Method in brief: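 In transfected human HepG2 liver cells dosed 24 h, GAL4 reporter mRNA serves as a baseline marker. Detection by RT-PCR with fluorescent capillary electrophoresis, activity fitted upward relative to DMSO.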
# Chain of Paired box protein Pax-6 (Homo sapiens) (P26367 whole entry, looked up): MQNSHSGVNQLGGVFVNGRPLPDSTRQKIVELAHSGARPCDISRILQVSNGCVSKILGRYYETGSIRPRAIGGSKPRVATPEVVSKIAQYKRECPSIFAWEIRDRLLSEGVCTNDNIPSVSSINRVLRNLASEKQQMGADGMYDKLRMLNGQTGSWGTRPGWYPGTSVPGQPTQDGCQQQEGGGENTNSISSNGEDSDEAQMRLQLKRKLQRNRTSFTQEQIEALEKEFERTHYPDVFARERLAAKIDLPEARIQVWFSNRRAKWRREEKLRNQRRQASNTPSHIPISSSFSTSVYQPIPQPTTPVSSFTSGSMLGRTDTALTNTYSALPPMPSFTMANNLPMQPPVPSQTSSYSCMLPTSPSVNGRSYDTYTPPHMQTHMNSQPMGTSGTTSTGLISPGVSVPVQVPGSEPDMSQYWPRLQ
# Chain of Steroid hormone receptor ERR1 (Homo sapiens) (P11474 whole entry, looked up, the tested form may be a part): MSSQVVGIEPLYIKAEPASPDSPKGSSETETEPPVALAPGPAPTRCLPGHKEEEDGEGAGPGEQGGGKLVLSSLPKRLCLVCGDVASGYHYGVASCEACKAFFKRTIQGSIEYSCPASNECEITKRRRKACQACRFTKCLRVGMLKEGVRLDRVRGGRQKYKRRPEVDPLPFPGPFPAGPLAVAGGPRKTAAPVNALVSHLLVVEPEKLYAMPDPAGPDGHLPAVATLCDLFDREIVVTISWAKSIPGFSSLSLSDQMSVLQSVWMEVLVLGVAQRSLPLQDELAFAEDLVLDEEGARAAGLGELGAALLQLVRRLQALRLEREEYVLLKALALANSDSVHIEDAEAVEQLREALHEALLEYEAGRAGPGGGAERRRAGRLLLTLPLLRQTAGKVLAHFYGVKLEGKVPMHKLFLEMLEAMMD
# Chain of Signal transducer and activator of transcription 3 (Homo sapiens) (P40763 whole entry, looked up): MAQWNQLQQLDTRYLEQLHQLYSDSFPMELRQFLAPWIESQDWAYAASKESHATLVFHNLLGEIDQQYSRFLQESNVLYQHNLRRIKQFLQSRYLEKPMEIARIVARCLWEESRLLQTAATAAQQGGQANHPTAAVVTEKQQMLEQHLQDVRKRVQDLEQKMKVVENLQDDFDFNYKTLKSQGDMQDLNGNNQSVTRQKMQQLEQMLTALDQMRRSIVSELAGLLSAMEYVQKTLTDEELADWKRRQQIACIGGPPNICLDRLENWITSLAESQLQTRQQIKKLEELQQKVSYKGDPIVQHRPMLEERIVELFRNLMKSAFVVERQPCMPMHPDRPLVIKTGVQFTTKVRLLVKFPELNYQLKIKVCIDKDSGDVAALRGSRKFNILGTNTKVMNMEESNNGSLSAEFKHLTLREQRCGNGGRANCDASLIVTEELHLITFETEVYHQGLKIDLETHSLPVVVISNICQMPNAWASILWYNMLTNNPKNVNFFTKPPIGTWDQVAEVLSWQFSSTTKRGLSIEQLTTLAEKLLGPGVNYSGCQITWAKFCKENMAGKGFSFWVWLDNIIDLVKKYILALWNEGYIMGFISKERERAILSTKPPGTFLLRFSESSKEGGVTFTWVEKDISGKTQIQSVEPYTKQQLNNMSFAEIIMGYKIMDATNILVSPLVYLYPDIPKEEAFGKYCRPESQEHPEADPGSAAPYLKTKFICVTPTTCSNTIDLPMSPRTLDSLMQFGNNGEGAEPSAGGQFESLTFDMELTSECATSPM
# Chain of X-box-binding protein 1 (Homo sapiens) (P17861 whole entry, looked up): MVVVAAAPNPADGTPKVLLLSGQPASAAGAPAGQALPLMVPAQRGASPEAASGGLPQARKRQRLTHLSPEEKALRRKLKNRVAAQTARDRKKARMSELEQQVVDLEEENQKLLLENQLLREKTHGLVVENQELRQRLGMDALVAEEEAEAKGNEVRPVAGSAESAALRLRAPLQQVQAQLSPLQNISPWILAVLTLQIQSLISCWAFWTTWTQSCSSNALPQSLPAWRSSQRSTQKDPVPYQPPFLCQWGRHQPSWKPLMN
# Chain of Estrogen receptor (Homo sapiens) (P03372 whole entry, looked up, the tested form may be a part): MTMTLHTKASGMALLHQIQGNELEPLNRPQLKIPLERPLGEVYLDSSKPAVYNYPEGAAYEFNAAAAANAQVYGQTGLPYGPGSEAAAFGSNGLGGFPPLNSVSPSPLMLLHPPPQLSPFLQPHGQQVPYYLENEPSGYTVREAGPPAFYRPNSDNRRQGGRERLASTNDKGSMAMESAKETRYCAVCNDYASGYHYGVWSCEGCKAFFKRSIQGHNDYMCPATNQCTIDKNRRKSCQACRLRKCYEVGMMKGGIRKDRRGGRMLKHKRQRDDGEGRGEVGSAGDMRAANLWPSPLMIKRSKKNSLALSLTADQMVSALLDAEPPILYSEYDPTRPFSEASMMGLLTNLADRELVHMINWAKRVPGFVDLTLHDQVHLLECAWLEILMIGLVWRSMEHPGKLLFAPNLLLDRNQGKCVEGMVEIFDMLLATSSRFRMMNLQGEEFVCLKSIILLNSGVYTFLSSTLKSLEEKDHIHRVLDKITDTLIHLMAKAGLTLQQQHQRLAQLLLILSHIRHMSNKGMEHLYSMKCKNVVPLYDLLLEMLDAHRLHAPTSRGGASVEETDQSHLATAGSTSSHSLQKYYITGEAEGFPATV
# Chain of Transcription factor Sp1 (Homo sapiens) (P08047 whole entry, looked up): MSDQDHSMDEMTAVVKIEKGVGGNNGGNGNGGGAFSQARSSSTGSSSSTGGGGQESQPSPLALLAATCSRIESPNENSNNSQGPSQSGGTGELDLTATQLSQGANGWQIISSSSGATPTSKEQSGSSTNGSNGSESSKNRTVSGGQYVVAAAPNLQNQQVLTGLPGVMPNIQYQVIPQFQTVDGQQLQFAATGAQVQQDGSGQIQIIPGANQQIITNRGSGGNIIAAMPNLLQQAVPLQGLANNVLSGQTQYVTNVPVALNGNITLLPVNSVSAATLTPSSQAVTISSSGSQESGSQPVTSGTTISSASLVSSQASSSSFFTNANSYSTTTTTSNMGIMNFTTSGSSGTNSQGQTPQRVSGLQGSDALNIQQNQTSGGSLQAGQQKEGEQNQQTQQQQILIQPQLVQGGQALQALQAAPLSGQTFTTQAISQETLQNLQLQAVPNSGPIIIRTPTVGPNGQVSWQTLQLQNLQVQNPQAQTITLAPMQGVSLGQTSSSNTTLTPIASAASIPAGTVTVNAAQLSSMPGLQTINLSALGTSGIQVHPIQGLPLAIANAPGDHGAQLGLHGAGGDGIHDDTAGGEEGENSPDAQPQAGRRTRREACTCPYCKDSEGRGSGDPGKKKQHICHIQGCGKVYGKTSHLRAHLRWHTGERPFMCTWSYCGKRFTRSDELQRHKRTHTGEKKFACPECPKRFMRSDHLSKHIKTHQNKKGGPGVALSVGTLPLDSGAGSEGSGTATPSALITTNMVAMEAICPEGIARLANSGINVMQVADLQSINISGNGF
smiles,measurement,setting,value
CCC(C)C(=O)OC (stereo unspecified),outcome,[1],inactive
same,outcome,[2],inactive
same,outcome,[3],inactive
same,outcome,[4],inactive
same,outcome,[5],inactive
same,outcome,[6],inactive
same,outcome,[7],inactive
same,outcome,[8],inactive
same,outcome,[9],inactive
same,outcome,[10],inactive
same,outcome,[11],inactive
same,outcome,[12],inactive
same,outcome,[13],inactive
same,outcome,[14],inactive
same,outcome,[15],inactive
same,outcome,[16],inactive
C/C=C/C=C/CCCCCCCO,AC50,[1],76 µM (active)
same,AC50,[2],25.5 µM (active)
same,outcome,[3],inactive
same,outcome,[5],inactive
same,outcome,[6],inactive
same,outcome,[7],inactive
same,outcome,[8],inactive
same,AC50,[9],100 µM (active)
same,outcome,[10],inactive
same,outcome,[11],inactive
same,outcome,[12],inactive
same,AC50,[13],22.7 µM (active)
same,outcome,[15],inactive
same,outcome,[16],inactive
CCOC(=O)C1=NN(c2ccc(Cl)cc2Cl)C(C)(C(=O)OCC)C1 (stereo unspecified),outcome,[1],inactive
same,AC50,[2],9.36 µM (active)
same,outcome,[3],inactive
same,outcome,[4],inactive
same,outcome,[5],inactive
same,outcome,[7],inactive
same,outcome,[8],inactive
same,outcome,[9],inactive
same,outcome,[10],inactive
same,outcome,[11],inactive
same,outcome,[12],inactive
same,outcome,[13],inactive
same,outcome,[17],inactive
same,outcome,[14],inactive
same,outcome,[15],inactive
same,outcome,[16],inactive
same,outcome,[18],inactive
CC(=O)OCc1ccccc1,outcome,[1],inactive
same,outcome,[2],inactive
same,outcome,[3],inactive
same,outcome,[4],inactive
same,outcome,[5],inactive
same,outcome,[7],inactive
same,outcome,[8],inactive
same,outcome,[9],inactive
same,outcome,[10],inactive
same,outcome,[11],inactive
same,outcome,[12],inactive
same,outcome,[13],inactive
same,outcome,[17],inactive
same,outcome,[15],inactive
same,outcome,[16],inactive
same,outcome,[18],inactive
CCN1CN(CC)CN(CC)C1,outcome,[1],inactive
same,AC50,[2],119 µM (active)
same,outcome,[3],inactive
same,AC50,[5],138 µM (active)
same,AC50,[6],163 µM (active)
same,outcome,[7],inactive
same,outcome,[8],inactive
same,outcome,[9],inactive
same,AC50,[10],132 µM (active)
same,outcome,[11],inactive
same,outcome,[12],inactive
same,outcome,[17],inactive
same,AC50,[15],162 µM (active)
same,outcome,[16],inactive
CCCCCCCCCCCCCc1ccccc1,outcome,[1],inactive
same,outcome,[2],inactive
same,outcome,[3],inactive
same,outcome,[4],inactive
same,outcome,[5],inactive
same,outcome,[6],inactive
same,outcome,[7],inactive
same,outcome,[8],inactive
same,outcome,[9],inactive
same,outcome,[10],inactive
same,outcome,[11],inactive
same,outcome,[12],inactive
same,outcome,[13],inactive
same,outcome,[15],inactive
Cc1ccc(S(=O)(=O)N=C=O)cc1,outcome,[1],inactive
same,outcome,[2],inactive
same,outcome,[3],inactive
same,outcome,[4],inactive
same,outcome,[5],inactive
same,outcome,[6],inactive
same,outcome,[7],inactive
same,outcome,[9],inactive
same,outcome,[10],inactive
same,outcome,[11],inactive
same,outcome,[12],inactive
same,outcome,[13],inactive
same,outcome,[17],inactive
same,outcome,[14],inactive
same,outcome,[15],inactive
same,outcome,[18],inactive
O=S(=O)(O)c1ccc(Nc2nc(Nc3ccc(C=Cc4ccc(Nc5nc(Nc6ccc(S(=O)(=O)O)cc6)nc(N(CCO)CCO)n5)cc4S(=O)(=O)O)c(S(=O)(=O)O)c3)nc(N(CCO)CCO)n2)cc1,outcome,[1],inactive
same,AC50,[2],21.2 µM (active)
same,outcome,[3],inactive
same,outcome,[4],inactive
same,outcome,[5],inactive
same,outcome,[8],inactive
same,outcome,[9],inactive
same,outcome,[10],inactive
same,outcome,[11],inactive
same,outcome,[12],inactive
same,outcome,[13],inactive
same,outcome,[14],inactive
same,outcome,[15],inactive
same,outcome,[18],inactive
